# Data as given in PubChem BioAssay AID743343 (Broad Institute, 2014).
# Results with a measured potency or affinity are listed apart. Activity calls are given as the source filed them. No rule for the calls is given here.
# Test system: Drosophila melanogaster bursicon receptor LGR2 (rickets)
# Assay: LGR2 antagonists, dose response, cell-based, HEK293, CRE-luciferase reporter, cherry pick, set 2 (AID 743343)
# Conditions: bursicon-induced cAMP antagonist; series mostly up to 35 µM
row,SMILES,outcome
1,Cc1ccc2c(c1)C1CN(C)CCC1N2C(=O)c1cn(-c2ccccc2)nc1-c1ccccc1 (stereo not drawn),inactive
2,O=C(O)c1nn(Cc2ccc(Cl)cc2Cl)c2ccccc12,inactive
3,O=c1c2ccccc2nc(/C=C/c2ccc([N+](=O)[O-])o2)n1-c1ccc(O)cc1,inactive
